Only some compounds are listed: those with a hit (about 3.1% of all), similar ones and a draw of the others.
DENV2 CPE rescue = inhibitors of DENV2 cytopathic effect | actives 1.7% (n = 350,000) | DENV2-infected cells, cytopathic effect rescue, plate reader | AID 651640 | CPE inhibition, % at 9.99 µM; in the data active means CPE inhibition above about 20%, passing the limit was not always enough; inconclusive means no clear call, values can overlap the other calls; tested in BHK-21 cells
INS-1E GSIS act = GLuc luminescence reporter in INS-1E cells, primary screen for activators of glucose-dependent secretion of insulin; INS-1E GLuc reporter insulin secretion, 2-3 h; actives 0.61% (n = 370,000); activation, % at 16.6 µM;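 active means lowest replicate activation of at least 40%, so every replicate reaches that level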
RAD54 branch = RAD54 (human) branch migration inhibition | RAD54 Holliday junction branch migration, FAM/BHQ fluorescence | AID 602329 | actives 0.14% (n = 360,000) | inhibition, % at 10.4 µM | Q92698;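 active means mean normalized replicate activity at least 40 and at least half of replicates scoring 40 or more; inconclusive means only one of the two criteria met; inactive means mean below 40 and under half of replicates reaching 40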;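 further: inhibitors cause a drop in the FAM fluorescence signal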
AF4-AF9 inh = MLL-AF4/AF9 protein interaction inhibition. P42568. AlphaScreen, biotin-AF4 peptide binding to FLAG-AF9. inhibition, % at 10 µM. actives 0.47% (n = 350,000). AID 651704;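 active means every replicate reaching a set inhibition limit, whatever the replicate mean, cut at about 25% in these data; inconclusive means mean inhibition reaches that limit but some replicates miss it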
Target sequence (P42568 whole entry, looked up): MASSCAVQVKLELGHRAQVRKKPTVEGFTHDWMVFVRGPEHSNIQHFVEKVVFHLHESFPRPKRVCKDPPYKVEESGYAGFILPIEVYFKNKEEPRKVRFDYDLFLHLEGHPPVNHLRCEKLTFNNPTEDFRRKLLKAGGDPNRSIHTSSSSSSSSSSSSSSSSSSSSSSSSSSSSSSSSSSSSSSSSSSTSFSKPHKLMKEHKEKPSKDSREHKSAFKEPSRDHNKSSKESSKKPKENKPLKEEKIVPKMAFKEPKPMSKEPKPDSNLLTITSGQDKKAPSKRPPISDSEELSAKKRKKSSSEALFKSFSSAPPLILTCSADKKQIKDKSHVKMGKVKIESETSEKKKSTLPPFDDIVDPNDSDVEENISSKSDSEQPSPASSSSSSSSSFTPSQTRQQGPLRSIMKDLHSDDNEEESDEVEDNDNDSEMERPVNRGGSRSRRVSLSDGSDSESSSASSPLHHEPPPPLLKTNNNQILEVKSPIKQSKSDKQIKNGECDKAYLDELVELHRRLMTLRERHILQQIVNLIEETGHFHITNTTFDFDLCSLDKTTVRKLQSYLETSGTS
dFosB activator = mouse delta FosB homodimer activation. P13346. purified delta FosB, TAMRA-CDK5 oligo fluorescence polarization; percent of positive-control signal above neutral wells. activation, % at 25 µM. actives 0.99% (n = 340,000);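 active means mean activation above about 17%, with every replicate also reaching it, limit read from the data, passing the limit was not always enough; inconclusive means only one of the two conditions met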
RAD52 anneal inh = RAD52 (human) annealing inhibition; recombinant RAD52 DNA annealing, FRET fluorescence; actives 0.46% (n = 360,000); P43351; inhibition, % at 18.7 µM;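 active means every replicate showing at least 50% inhibition; inconclusive means mean inhibition at least 50% but not in every replicate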
Numbers stand for hits; – = inactive; ? = inconclusive; · = no result shown; ! = not confirmed by another sample.

SMILES | DENV2 CPE rescue | INS-1E GSIS act | RAD54 branch | AF4-AF9 inh | dFosB activator | RAD52 anneal inh
CN(C)CC/C=C1/c2cc(F)ccc2Sc2ccc(Cl)cc21 | – | – | – | 37.2 | – | –
COC(=O)[C@]12CCCCC=C1N(Cc1cccc3ccccc13)C(=O)[C@H](CC(=O)NCC13CC4CC(CC(C4)C1)C3)C2 | 47.5 | – | · | – | · | –
O=c1cc2oc3cc(O)c(O)cc3c(-c3ccccc3O)c-2cc1O | · | · | · | · | – | ·
CCCC(=O)OC[C@H]1CN(C2CCCC2)S(=O)(=O)c2c(F)cccc2O1 | 49.0 | – | · | – | · | –
COc1cccc(-c2cnc3c(NC(C)=O)cc(-c4ccncc4)cn23)c1 | – | – | – | – | · | –
O=C(N[C@H]1C=C[C@@H](CC(=O)N2CCN(c3ccccc3)CC2)O[C@H]1CO)c1ccccc1 | 71 | – | – | – | · | –
C[C@@H]1CN([C@H](C)CO)C(=O)Cc2cc(NC(=O)Nc3ccc(F)cc3)ccc2O[C@H]1CN(C)S(=O)(=O)c1ccc(Cl)cc1 | 21 | – | – | – | · | –
Cc1nc(/N=C\c2ccc(N(C)C)cc2)sc1C | 32.6 | – | – | · | – | –
CCN(CC)CC(=O)N1CCCC(N2CCN(c3cccc(C(F)(F)F)c3)CC2)C1 (stereo not drawn) | 30 | – | – | – | – | –
C[C@@H]1CN([C@@H](C)CO)C(=O)c2cc(N(C)C)ccc2O[C@@H]1CN(C)Cc1ccc(-c2ccccc2)cc1 | – | – | – | 48 | · | –
CC(=O)Oc1ccc(Cl)cc1/C=C/c1ccc2ccccc2n1 | · | 53 | · | · | – | ·
C[C@H](CO)N1C[C@H](C)[C@H](CN(C)S(C)(=O)=O)Oc2c(NS(C)(=O)=O)cccc2C1=O | – | – | – | – | · | –
CCn1c(O)c(/C=C2\C=NN=C2c2ccccc2)sc1=S | – | – | · | · | – | –
Cc1ccc(NC(=O)CCN2CCN(CCO)CC2)cc1Br | 20.4 | – | – | – | – | –
C[C@H]1CN([C@@H](C)CO)C(=O)c2cccc(NS(=O)(=O)c3cn(C)cn3)c2O[C@@H]1CN(C)Cc1ccncc1 | – | – | – | – | · | –
COC(=O)C1=C(C)N(Cc2ccccc2C(F)(F)F)C(=NCc2ccc(C(F)(F)F)cc2)NC1c1ccc(Cl)cc1 (stereo not drawn) | 25 | – | · | · | · | –
COc1ccccc1-c1ccc([C@@H]2[C@@H]3CN(S(=O)(=O)c4ccc(-c5ccccc5)cc4)C[C@H]2N3)cc1 | – | – | · | – | · | 88
COCCNC(=O)CCC1CCN(Cc2ccc(-c3ccccc3)cc2)CC1 | 48 | · | – | – | – | –
COc1ccc(/C=N/N=C2/NC(=O)C(CC(=O)NC(N)=O)S2)cc1 (stereo not drawn) | – | – | – | – | 19 | –
Cc1cc(NC(=O)CCCN2C(=O)/C(=C/c3ccccc3Cl)SC2=S)no1 | – | – | – | – | 37 | –
Cc1cccc(-c2ccc([C@H]3[C@@H](CO)N4CCCCN(C(=O)c5cccnc5)C[C@@H]34)cc2)c1 | 32 | – | – | – | · | –
COc1ccc(CN(C)C[C@@H]2Oc3ccc(NC(=O)Nc4ccc5c(c4)OCO5)cc3C(=O)N([C@@H](C)CO)C[C@@H]2C)cc1 | – | – | – | – | · | –
COc1ccc(S(=O)(=O)N2CCCc3nc(C)c(C)cc32)cc1 | – | · | · | – | · | –
CC(=O)Nc1ccc2c(c1)C(=O)N(C)[C@@H]1CC[C@H](CC(=O)NCc3ccccc3)O[C@@H]1CO2 | – | – | – | – | · | –
COCCOC(=O)N1C(=O)[C@@]2(c3cc(C#CCC(C(=O)OC)C(=O)OC)ccc31)[C@H](c1ccccc1OCCO)N1[C@H](c3ccccc3)[C@H](c3ccccc3)OC(=O)[C@H]1[C@@H]2C(=O)NC[C@H](O)c1ccccc1 | 30.5 | · | – | – | · | –
SMILES | DENV2 CPE rescue | INS-1E GSIS act | RAD54 branch | AF4-AF9 inh | dFosB activator | RAD52 anneal inh
CS(=O)(=O)c1ccc(S(=O)CC(=O)OCc2ccccc2)c([N+](=O)[O-])c1 (stereo not drawn) | – | 81 | · | – | – | –
COc1ccc(S(=O)(=O)Nc2ccc(-c3ccc4nnc(C)n4n3)cc2)c(OC)c1 | – | – | – | – | 21.8 | –
O=C(CSc1ccccc1)Nc1ccc(-c2nc3ccccc3[nH]2)cc1 | · | – | · | · | – | ·
C[C@@H]1CN([C@@H](C)CO)C(=O)c2cc(NC(=O)CCCCCC(=O)Nc3ccccc3N)ccc2O[C@H]1CN(C)S(=O)(=O)c1ccccc1 | – | – | · | – | · | –
CN(C)C(=O)[C@H]1[C@H](CO)[C@H]2Cn3c(ccc(-c4cccc(F)c4)c3=O)[C@H]2N1C(=O)c1cnccn1 | 30.1 | – | – | – | · | –
COc1ccccc1CN(C)C[C@H]1OCc2ccccc2-c2c(n(C)c3ccccc23)C(=O)N([C@H](C)CO)C[C@@H]1C | · | – | · | · | · | ·
COc1ccc(S(=O)(=O)Nc2ccc3c(c2)C(=O)N([C@@H](C)CO)C[C@H](C)[C@H](CN(C)Cc2ccc(C(=O)Nc4ccccc4N)cc2)O3)cc1 | 23 | – | – | – | · | –
C[C@H](CO)N1C[C@H](C)[C@@H](CN(C)Cc2ccc(C(F)(F)F)cc2)Oc2ccc(NC(=O)CCCCCC(=O)Nc3ccccc3N)cc2CC1=O | – | – | – | – | · | –
C[C@H](CO)N1C[C@H](C)[C@H](CN(C)Cc2ccc(F)cc2)Oc2cc(C#CC3CC3)ccc2S1(=O)=O | – | – | – | – | · | –
O=C(NCc1ccco1)c1sc2cc(Cl)ccc2c1Cl | · | · | – | · | – | ·
CN(C)C(=O)[C@H]1[C@H](CO)[C@H]2Cn3c(ccc(C4=CCCC4)c3=O)[C@@H]1N2Cc1ccccn1 | – | – | · | – | · | –
C[C@@H]1CN([C@@H](C)CO)C(=O)Cc2cc(NC(=O)Nc3ccccc3)ccc2O[C@H]1CN(C)C(=O)Nc1cccc2ccccc12 | – | – | – | – | · | –
O=C(NCc1ccccn1)c1coc(=O)c(Br)c1 | · | 102 | – | · | – | ·
Cc1ccc(S(=O)(=O)Nc2ccc3c(c2)C(=O)N([C@H](C)CO)C[C@@H](C)[C@H](CN(C)CC2CC2)OCCCC[C@@H](C)O3)cc1 | – | – | – | – | · | –
CC=Cc1ccc2n(c1=O)C[C@H]1N[C@@H]2[C@@H](C(=O)NCCc2ccccc2)[C@@H]1CO (mixture of isomers) | – | – | – | – | · | –
CCNc1nc(C)nc2c1oc1ccccc12 | · | 66.9 | – | · | – | ·
C[C@H]1CN([C@@H](C)CO)C(=O)c2cc(NC(=O)CCCN(C)C)ccc2O[C@H]1CN(C)S(=O)(=O)c1cn(C)cn1 | – | – | – | – | · | –
